The list is not random: actives were taken first. Their share in the collection is about 12%.
Cycloheximide cs: counter-screen hit for Shiga toxin inhibitors, cycloheximide. cell reporter, cycloheximide protein synthesis inhibition counterscreen. 300,000 compounds, 12% hits. max response, %; in the data active = max response mostly above about 13%, no sharp cut-off; inactive = mostly below about 14%; note: read at 38.3 µM for the half of the compounds with a filed dose; 0% is about no effect
Shiga inhibitor: Shiga toxin inhibition | Vero cells, Shiga toxin protein synthesis inhibition reporter | inhibition, % at 38.7 µM | 290,000 compounds, 9.2% hits | AID 2315; in the data active = inhibition mostly above about 28%, no sharp cut-off; inactive = mostly below about 43%; note: 0% is about no effect
FMDV antiviral: blocks foot and mouth disease virus. Potency, µM (highest dose often 57.9 µM), for the others: at the top dose activity change, negative = inhibition, hits mostly inhibitors. FMDV antiviral cell-based qHTS. 410,000 compounds, 1.2% hits; calls by dose curve; tested in HEK293T cells; note: read-out not given here; potency is the fitted concentration of half-maximal effect; % is set by controls: 0 for no effect and ±100 for the full control effect; nearly all actives have a fitted effect of over 45% in size
Sm TGR block: S. mansoni TGR enzyme inhibition; AID 485364; 360,000 compounds, 3% hits; Q962Y6; purified TGR, DTNB reduction, TNB absorbance 405 nm; Potency, µM (titrated, usually from 114 µM), inactives show at the highest dose activity change, negative = inhibition, actives largely listed as inhibitors; active = well fitted inhibition curve with a large enough effect; inconclusive = small, poorly fitted or top-dose-only effect; inactive = no such curve, though single readings can be large or run the other way; note: potency is the fitted concentration of half-maximal effect; % is set by controls: 0 for no effect and ±100 for the full control effect; nearly all actives have a fitted effect of over 60% in size
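TGR 20 nM + NADPH 100 uM (dispensed conc.), cpd preinc 15 min RT; start with NADPH (500 uM addition) then DTNB (15 mM addition). Kinetic TNB absorbance, 405 nm filter. Four-parameter Hill fit across titration.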
The depositor's hits bear a star; ? = inconclusive; nt = not tested or not shown; ! = repeats disagree; [ ] = dose if it differs, or a comment.

SMILES | Cycloheximide cs | Shiga inhibitor | FMDV antiviral | Sm TGR block
N#Cc1c(-c2ccco2)cc(-c2ccc(F)cc2)nc1N | 4 | 16 | -18% | 6.3µM*
O=C(Nc1nnc(Cc2ccccc2)s1)c1ccco1 | 18 | 62 | 11% | -1%
C=CCn1c(NCc2ccccc2OC)nc2ccccc21 | 18* | 32 | 23% | 1%
CC(NS(=O)(=O)c1ccccc1)C(=O)NC1CCCC1 (centres undefined) | -3 | -8 | -7% | -11%
CN(C)Cc1cc2ccccc2c2c1COC2 | 1 | 24 | 44% | 1%
Cc1ccccc1SCCNC(=O)CCc1ccccc1 | 26 | 28* | nt | nt
CC(C)(C)C(=O)N1CCN(c2nc3ccccc3s2)CC1 | 57* | 76* | 16% | 3%
O=C(N/N=C/c1c(O)n(Cc2ccco2)c(=O)[nH]c1=O)c1ccccc1 | 34* | 80 | 31% | -34%
Cc1noc(C)c1C(=O)N1CCC2(CCN(C(=O)NC(C)C)CC2)CC1 | nt | nt | -10% | nt
CCOc1ccc(C(=O)COC(=O)CC)cc1 | 23* | 42* | 11% | -26%
Cc1ccc(S(=O)(=O)Nc2ccc(-c3nc4ccc(C)cc4s3)cc2)cc1 | -3 | 2 | 50% | 1%
Cc1oc(C)c2c(=O)ccc3c(c12)OC(N)=C(C#N)C3c1ccccc1Cl (centres undefined) | 8 | -6 | 0% | ?
CCOc1ccc(CCNC(=O)c2cc3c(=O)n(CC)c4ccccc4c3s2)cc1OCC | nt | nt | 0% | 0%
Cc1nnc(N2CCN(c3ccccc3F)CC2)c2c1nnn2Cc1ccccc1Cl | nt | nt | ? | 0%
COc1ccc(/C=C\C(=O)Nc2ccccc2C(=O)O)cc1OC | nt | nt | 20µM* | nt
O=[N+]([O-])c1cc(-c2nc(-c3ccccc3)no2)ccc1N1CCOCC1 | nt | nt | -9% | -1%
CN(C)c1ccc(C2=NOC(CN3C(=O)c4ccccc4S3(=O)=O)C2)cc1 (centres undefined) | 55* | 71* | -16% | 1%
CCOC(=O)C1(Cc2ccc(OC)cc2)CCN(C(=O)CCn2ccc(C)n2)CC1 | -2 | 11 | 8% | 1%
CCc1ccc(-n2c(=O)c3sc4ccccc4c3n(CC(=O)NCc3ccccc3)c2=O)cc1 | nt | nt | -16% | 1%
COC(=O)c1cc(NC(=O)/C=C/c2ccccc2)ccc1O | 48* | 121* | nt | 17%
O=C(c1ccccc1)c1cc2ccccc2o1 | 38* | 80* | 36% | 0%
NS(=O)(=O)c1ccc(NC(=S)NCCc2ccccc2)cc1 | 3 | 10 | 22% | nt
COc1ccc(/C(N)=N/OC(=O)CCc2ccccc2)cc1OC | 27* | 60 | 6% | 21%
Cc1[nH]c2ccccc2c1C(=O)COc1ccccc1F | 25* | 74 | 47% | -10%
Cc1csc(NC(=O)c2cc3ccccc3o2)n1 | nt | nt | -33% | 0%
SMILES | Cycloheximide cs | Shiga inhibitor | FMDV antiviral | Sm TGR block
ClCc1cc2ccccc2nc1Cl | -2 | 9 | 28µM* | 32µM*
Cc1ccc(-c2nnc(SCC(=O)N3CCCC3)o2)cc1 | 17* | 56 | 56% | 1%
S=c1nc(-c2csc3c2CCCC3)[nH][nH]1 | -2 | 29 | -5% | 35µM*
CCCC(=O)NC(NC(=S)Nc1ccc(N=Nc2ccccc2)cc1)C(Cl)(Cl)Cl (centres undefined) | 35* | 39* | ? | 5%
O=c1c2ccccc2cnn1-c1nc2ccccc2[nH]1 | -10 | -35 | 1.8µM* | -9%
O=C(Nc1ccc2c(c1)OCO2)N1CCN(c2ccccc2)CC1 | 10 | 21 | 7% | 0%
COC(=O)c1cccc(Nc2c(-c3ccc(OC)cc3)nc3nc[nH]n23)c1 | nt | nt | 43% | 0%
COc1cc2nc(CN(CCO)C3CS(=O)(=O)CC3O)nc(N3CCCCC3)c2cc1OC (centres undefined) | nt | nt | -3% | nt
COCCN(C(=O)CCl)C(C(=O)NC1CCCCC1)c1ccccc1C (centres undefined) | 2 | 2 | 20µM* | 3.5µM*
CCN1CCN(c2cc(C)c3cc(NC(=O)c4cccc(OC)c4)ccc3n2)CC1 | 31* | 39* | 28% | 2%
COc1ccc(-c2noc(N3CCCC(C(=O)Nc4ccccc4F)C3)n2)cc1 (centres undefined) | 6 | 2 | 3% | -17%
Cc1cccc(N(C(=O)c2snc(C(N)=O)c2N)C(C(=O)NCC2CCCO2)c2c[nH]c3ccccc23)c1 (centres undefined) | -3 | -7 | -5% | 0%
Cc1cc(NC(=O)c2ccc(NC(=O)C3CCCO3)cc2)ccc1Br (centres undefined) | 42* | 74* | ? | -28%
COc1ccc(-c2[nH]ncc2C(=O)NCc2cccc(Cl)c2)cc1 | nt | nt | -17% | -1%
COc1ccc(-c2csc(NC(=O)Cc3ccccc3F)n2)cc1OC | 11 | 29 | -27% | -7%
CC(=O)c1ccc(S(=O)(=O)N2CCn3cccc3C2c2ccccc2F)cc1 (centres undefined) | nt | nt | -15% | -32%
O=C(Nc1ccc(N2CCCC2)c(Cl)c1)c1ccc([N+](=O)[O-])cc1 | 15 | 9 | -17% | -16%
CCC1CN(CCNC(=O)c2cc(C(C)C)nn2C)Cc2cc(OC)ccc2O1 (centres undefined) | nt | nt | -29% | nt
CCn1nc(C)c2c(-c3ccccc3)cc(=O)n(C(C)C(=O)NCCc3ccccc3)c21 (centres undefined) | nt | nt | -10% | 13%
O=C(N/N=C/c1ccccc1OC(=O)c1ccc2c(c1)OCO2)c1ccccc1 | 21* | 64* | 28% | 9%
CCCCNC(=S)N/N=C/c1ccc(C)s1 | 50* | 61* | 17% | -5%
CCN(CC)C(=O)c1ccc(NC(=O)c2cccc(S(=O)(=O)N3CCN(C)CC3)c2)cc1 | 6 | -6 | 43% | 5%
O=C(NCCc1ccccc1)C1=CCN(S(=O)(=O)c2ccccc2)CC1 | 30* | 35 | 18% | -27%
Cn1c(CSc2ccccc2)c(C#N)c2ccccc21 | 43* | 81* | 36% | 4%
Cc1cc(C=C(C#N)C#N)c(C)n1-c1ccccc1 | 22* | 108* | 22% | 0%
SMILES | Cycloheximide cs | Shiga inhibitor | FMDV antiviral | Sm TGR block
Cc1ccc(CN2C(=O)C3(c4ccccc42)N(c2cccc(C(F)(F)F)c2)C(=O)CS3(=O)=O)cc1 (centres undefined) | nt | nt | ? | 8%
Cc1c(C(=O)c2ccc(Cl)cc2[N+](=O)[O-])c2ccccn2c1CCC#N | 3 | -2 | -2% | 7%
COc1cccc(N2CCN(C(=O)CN3CCSc4ccc(S(=O)(=O)N(C)C)cc43)CC2)c1 | nt | nt | -22% | 0%
COc1ccc(-n2ncc3c(N4CCCCC4)ncnc32)cc1 | -6 | -23 | 10µM* | 3%
CN(C(=O)c1cccc(NC(=O)c2ccco2)c1)c1ccccc1 | 1 | nt | -12% | -4%
Cc1ccc(-c2cc(C(=O)Nc3ccccc3C(N)=O)c3ccccc3n2)o1 | nt | nt | -10% | nt
O=C(Oc1ccc2c(=O)c(Cl)coc2c1)c1ccncc1 | 4 | -16 | -12% | 8.9µM*
